We go through 17 compounds from PubChem BioAssay (EPA / NIEHS).

Several values for one entry are separate records, joined by “and”; a condition that tells them apart may be missing. Identical values can stand only once. Records with an inconclusive call do not appear. The source holds several records for some structures; these can differ, active in one and inactive in another. Activity calls are given as the source filed them. Rule for the calls, unless noted: active = hit-call score of the fitted dose curve at least 0.9, where 1 is the maximum; inactive = score below 0.9.

The target of test [1] is human Vitamin D Receptor (VDR), VDR (gene 7421) (UniProt P11473). The test is described as follows: ATG_VDR_TRANS: Attagene TRANS-FACTORIAL HepG2 Assay for human Vitamin D Receptor (VDR) (AID 2283022; active = hit-call score of the fitted dose curve at least 0.9, where 1 is the maximum). The procedure, abridged:
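RT-PCR/capillary electrophoresis read-out of reporter mRNA induction in transiently transfected HepG2; 24 h dosing; chimeric NR-Gal4 (TRANS format); gain-of-signal fit against DMSO baseline.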

The nature of test [2]: BSK_3C_SRB: Viability Assessment in the BioMAP Diversity Plus: 3C Assay (AID 2283023).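 Note: fitted both ways against DMSO so a hit may be signal rise or drop.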 As to conditions: primary human endothelial cells (HUVEC). The method in brief: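 HUVEC, 24 h post-dose; 10% TCA fix, 0.1% SRB stain, A560 nm. Bidirectional curve fit vs DMSO negative control.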
Read-out in test [3]: Matrix Metallopeptidase 1 (MMP1), MMP1 (gene 4312)
As to the kind of experiment: BSK_BE3C_MMP1: BioMAP Diversity Plus: BE3C Assay for Matrix Metallopeptidase 1 (MMP1) Biomarker Activity (AID 2283024). To be noted: primary human bronchial epithelial cells; actives raise or lower the signal. The procedure, abridged:
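Human bronchial epithelial cells (BE3C system) exposed to compound for 24 h; MMP1 then quantified by ELISA. Activity was fitted in both directions relative to DMSO.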

The nature of test [4]: BSK_3C_Vis: BioMAP Diversity Plus: 3C Assay for Morphology Visualization (AID 2283025).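 For AC50: light microscopy image of cell morphology used as background control.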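 Note: fitted both ways so gain or loss versus DMSO counts.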 As to conditions: primary human endothelial cells (HUVEC). The method in brief:
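Chemicals were added to primary human umbilical vein endothelium, cells were incubated 24 h, and morphology was then visualized by light microscopy. Gain or loss of signal was fitted bidirectionally relative to DMSO.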

Read-out in test [5]: Pselectin, SELP (gene 6403)
The test is described as follows: BSK_4H_Pselectin: BioMAP Diversity Plus: 4H Assay for Pselectin Biomarker Activity (AID 2283026). As to conditions: primary human endothelial cells (HUVEC); actives raise or lower the signal. The procedure, abridged: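 ELISA read-out of P-selectin on human umbilical vein endothelium after 24 h of dosing. Values derive from bidirectional fitting relative to DMSO. Parallel SRB protein staining flagged overt cytotoxicity.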

A short description of test [6]: BSK_4H_SRB: Viability Assessment in the BioMAP Diversity Plus: 4H Assay (AID 2283027).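 For AC50: curves fitted both ways versus DMSO so AC50 may be loss or gain.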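 Note: cells exposed to compound for 24 h before staining.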 As to conditions: primary human endothelial cells (HUVEC). The procedure, abridged: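 Human umbilical vein endothelial cells were dosed with chemical and, after 24 h, fixed with 10% TCA, stained with 0.1% sulforhodamine B, and read at 560 nm to give total protein as a cytotoxicity measure. Bidirectional fitting relative to DMSO control.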

A short description of test [7]: BSK_BE3C_SRB: Viability Assessment in the BioMAP Diversity Plus: BE3C Assay (AID 2283028).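 For AC50: fitted both ways so AC50 may mark signal gain or loss versus DMSO.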 To be noted: primary human bronchial epithelial cells. The procedure, abridged: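 Primary human bronchial epithelium; chemical dosing, 24 h; 10% TCA fix, 0.1% SRB stain, A560; bidirectional fit vs DMSO baseline.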
Read-out in test [8]: Thrombomodulin, THBD (gene 7056)
As to the kind of experiment: BSK_3C_Thrombomodulin: BioMAP Diversity Plus: 3C Assay for Thrombomodulin Biomarker Activity (AID 2283029). As to conditions: primary human endothelial cells (HUVEC); actives raise or lower the signal. The procedure, abridged:
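Read-out is ELISA of thrombomodulin on human umbilical vein endothelium 24 h after chemical dosing. Gain or loss of signal is scored relative to DMSO. Overt cytotoxicity is checked in parallel cultures by sulforhodamine B staining.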

Read-out in test [9]: Urokinase-type plasminogen activator receptor (uPAR), PLAUR (gene 5329)
The test is described as follows: BSK_4H_uPAR: BioMAP Diversity Plus: 4H Assay for Urokinase-type plasminogen activator receptor (uPAR) Biomarker Activity (AID 2283030). To be noted: primary human endothelial cells (HUVEC); actives raise or lower the signal. The procedure, abridged: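 HUVEC, 24 h post-dose; uPAR by ELISA; bidirectional fit vs DMSO baseline.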

Read-out in test [10]: Vascular endothelial growth factor receptor 2 (Homo sapiens) (UniProt P35968)
The test is described as follows: BSK_4H_VEGFRII: BioMAP Diversity Plus: 4H Assay for Vascular endothelial growth factor receptor 2 (VEGFR2) Biomarker Activity (AID 2283031).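 For AC50: cell-surface VEGFR2 protein level quantified by ELISA.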 As to conditions: primary human endothelial cells (HUVEC); actives raise or lower the signal. The method in brief: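 HUVEC (human primary), 4H system; 24 h post-dose; VEGFRII by ELISA; bidirectional curve fit vs DMSO baseline; gain or loss of signal scored.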

Chain of human Vitamin D Receptor (VDR), VDR (gene 7421) (P11473 whole entry, looked up, the tested form may be a part): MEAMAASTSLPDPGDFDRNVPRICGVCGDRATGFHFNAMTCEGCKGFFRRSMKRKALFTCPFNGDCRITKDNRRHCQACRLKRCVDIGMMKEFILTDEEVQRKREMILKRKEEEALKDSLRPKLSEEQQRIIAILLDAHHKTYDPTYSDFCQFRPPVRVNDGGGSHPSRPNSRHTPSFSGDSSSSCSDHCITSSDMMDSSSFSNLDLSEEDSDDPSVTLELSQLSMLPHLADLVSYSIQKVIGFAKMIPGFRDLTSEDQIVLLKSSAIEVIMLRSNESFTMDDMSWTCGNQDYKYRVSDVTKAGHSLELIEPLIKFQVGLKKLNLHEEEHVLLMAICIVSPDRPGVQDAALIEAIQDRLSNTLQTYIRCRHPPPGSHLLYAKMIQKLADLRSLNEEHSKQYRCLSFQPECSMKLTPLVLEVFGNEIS

Take `CC[C@H](c1ccc(O)cc1)[C@@H](CC)c1ccc(O)cc1`: the result in test [1] and in test [10] was inactive. Also, the AC50 in test [2] was 27.9 µM (active); in [3] it was 38 µM (active); in test [4], 22.3 µM (active); in [5] it was 20.3 µM (active); in test [6], 30.6 µM (active); in test [7] it was 35.8 µM (active). Further, the AC50 in test [8] is 31 µM (active); in test [9], 26 µM (active).
On to `COCC(C)O` (stereo not given), for which the outcome in test [1], in test [2], in test [3], in test [4], in [5] and in test [6] was inactive. Further, the result in test [7], in test [8], in [9] and in test [10] was inactive.
On to `CCC(=C(c1ccc(O)cc1)c1ccc(OCCN(C)C)cc1)c1ccccc1`, for which the AC50 in test [1] is 11.6 µM (active); in [2] it was 9.01 µM (active); in [3], 12.2 µM (active); in test [4] it was 6.97 µM (active); in [5], 6.16 µM (active); in [6] it was 8.19 µM (active). The AC50 in test [7] is 9.32 µM (active); in test [8] it was 12.8 µM (active); in test [9], 7.41 µM (active). The call in test [1] and in test [10] was inactive.
On to `Cc1cc(CCN2CCN(c3nsc4ccccc34)CC2)cc2c1NC(=O)CC2(C)C`, for which the compound was classed as inactive in test [1] and in test [10]. The AC50 in [2] is 26.5 µM (active); in test [3], 31.2 µM (active); in [4], 16.3 µM (active); in test [5], 16.5 µM (active); in test [6] it was 20 µM (active); in [7], 32.4 µM (active). In addition, the half-maximal activity concentration (AC50) in test [8] is 4.31 µM (active); in [9], 4.39 µM (active).
For the compound `c1ccc2c(c1)ccc1ccccc12`, the result in [1], in [2], in test [3], in [4], in [5] and in test [6] was inactive. In addition, the outcome in [7], in test [8], in test [9] and in test [10] was inactive.
On to `NC(=O)N(O)[C@@H]1C=C[C@H](Oc2cccc(Oc3ccc(F)cc3)c2)C1`, for which the call in test [1], in [3], in [4], in test [5], in test [6] and in [7] was inactive. Also, the result in [8], in test [9] and in [10] was inactive. The AC50 in test [2] is 9.5 µM (active).
In the case of `CC(=O)NC1(c2cccc(F)c2)CCN(CC[C@@]2(c3ccc(Cl)c(Cl)c3)CN(c3ccccc3)C(=O)CO2)CC1`, the call in test [1], in [3], in test [7], in test [8] and in test [10] was inactive. Further, the AC50 in test [2] was 21.6 µM (active); in test [4], 12.7 µM (active); in [5] it was 20.4 µM (active); in test [6], 20.3 µM (active); in test [9] it was 16.6 µM (active).
As for `CN1CCN(c2ccccc2/C=C2\SCCN(c3ccc(Cl)c(Cl)c3)C2=O)CC1`, the compound was classed as inactive in test [1], in [8] and in test [10]. The AC50 in [2] was 16.3 µM (active); in test [3], 32 µM (active); in [4], 13.9 µM (active); in [5], 6.28 µM (active); in test [6], 15 µM (active); in [7], 33.3 µM (active). For the same compound, the AC50 in test [9] was 5.49 µM (active).
Take `O=C(O)Cc1cc(I)c(Oc2cc(I)c(O)c(I)c2)c(I)c1`: the result in test [1], in test [2], in test [3], in [4], in test [6] and in test [8] was inactive. In addition, the result in test [10] was inactive. Besides, the AC50 in test [5] is 20.2 µM (active); in [7] it was 8.8 µM (active); in [9], 19.9 µM (active).
Regarding `CCCCCCCC(=O)O`, the compound was called inactive in test [1], in test [2], in test [3], in test [4], in test [5] and in test [6]. In addition, the result in test [7], in [8], in [9] and in test [10] was inactive.
`OC1CCCCC1`: the compound was called inactive in test [1], in test [2], in test [3], in test [4], in [5] and in [6]. Also, the result in test [7], in test [8], in test [9] and in test [10] was inactive.
Regarding `OCCC(F)(F)C(F)(F)C(F)(F)C(F)(F)C(F)(F)C(F)(F)C(F)(F)C(F)(F)F`, the AC50 is 100 µM (active) in test [1]; 29.1 µM (active) and 19 µM (active) in test [2]; 48 µM (active) in [3]; 14.5 µM (active) and 13.5 µM (active) in [5]; 18.2 µM (active) and 15.6 µM (active) in test [6]; 22.8 µM (active) and 20 µM (active) in test [7]. For the same compound, the half-maximal activity concentration (AC50) was 39.7 µM (active) and 27.8 µM (active) in test [9]; 47.9 µM (active) and 20.6 µM (active) in [10]. The compound was called inactive in test [1], in [2], in test [3], in test [4], in test [5] and in [6]. For the same compound, the outcome in [7], in test [8], in test [9] and in [10] was inactive.
As to `Cc1oc(-c2ccccc2)nc1CCOc1ccc(C[C@H](Nc2ccccc2C(=O)c2ccccc2)C(=O)O)cc1`, the call in test [1], in test [3], in test [8] and in test [10] was inactive. Besides, the AC50 in test [2] is 14.9 µM (active); in test [4] it was 37.5 µM (active); in test [5], 32.9 µM (active); in [6], 15.1 µM (active); in test [7], 5.13 µM (active); in test [9], 15.6 µM (active).
Consider `c1ccc2c(c1)Cc1ccccc1-2`, for which the compound was called inactive in [1], in [2], in test [3], in test [4], in test [5] and in test [6]. Also, the result in test [7], in test [8], in [9] and in test [10] was inactive.
With `CC(O)CO` (stereo not given), the compound was called inactive in test [1], in test [2], in [3], in test [4], in test [5] and in test [6]. Besides, the result in [7], in test [8], in [9] and in test [10] was inactive.
As to `COc1cc(CCC(=O)CC(=O)CCc2ccc(O)c(OC)c2)ccc1O`, the result in test [1] was inactive.
Take `CCCCCCCCCCCCc1ccccc1S(=O)(=O)O`: the compound was classed as inactive in test [1], in [2], in test [5], in test [6], in test [8] and in test [9]. Moreover, the outcome in [10] was inactive. The values for the AC50 in [3], in test [4] and in test [7] were 28.8 µM (active), 39 µM (active) and 7.1 µM (active), respectively.

As a reminder, the AC50 is the concentration at which the activity in the assay is half-maximal.
